Compound activity from PubChem BioAssay.
Most compounds without a hit are left out; they make up all but 3.1% or so of the library.
Anthrax LF prot = inhibitors of Bacillus anthracis lethal factor protease; AID 588501; inhibition, % at 10 µM; multiplex microsphere protease cleavage assay, LF; 360,000 compounds, 0.12% hits; P15917; also: plate controls were buffer without enzyme for full effect and enzyme alone for no effect
Target sequence (P15917 whole entry, looked up): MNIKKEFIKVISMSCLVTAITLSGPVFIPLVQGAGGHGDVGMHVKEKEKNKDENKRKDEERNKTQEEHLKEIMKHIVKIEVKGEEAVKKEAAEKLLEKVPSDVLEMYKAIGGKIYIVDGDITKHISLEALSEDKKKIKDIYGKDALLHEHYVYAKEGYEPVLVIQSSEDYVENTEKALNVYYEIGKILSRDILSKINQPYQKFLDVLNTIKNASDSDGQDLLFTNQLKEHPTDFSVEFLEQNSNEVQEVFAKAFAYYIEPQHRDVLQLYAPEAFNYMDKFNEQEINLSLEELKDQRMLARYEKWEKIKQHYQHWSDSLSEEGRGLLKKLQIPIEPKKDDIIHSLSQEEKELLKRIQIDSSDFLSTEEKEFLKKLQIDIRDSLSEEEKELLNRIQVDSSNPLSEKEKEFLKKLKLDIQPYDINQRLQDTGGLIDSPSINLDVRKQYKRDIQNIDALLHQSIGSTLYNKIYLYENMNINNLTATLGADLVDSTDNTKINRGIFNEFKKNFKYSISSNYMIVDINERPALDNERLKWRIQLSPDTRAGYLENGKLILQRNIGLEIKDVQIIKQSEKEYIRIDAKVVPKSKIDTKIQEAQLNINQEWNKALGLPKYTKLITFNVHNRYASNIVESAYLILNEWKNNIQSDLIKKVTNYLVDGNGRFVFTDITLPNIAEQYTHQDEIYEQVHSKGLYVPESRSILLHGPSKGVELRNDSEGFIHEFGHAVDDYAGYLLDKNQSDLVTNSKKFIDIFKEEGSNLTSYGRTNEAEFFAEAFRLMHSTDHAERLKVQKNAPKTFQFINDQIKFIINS
Bead autofluor = counter-screen for toxin protease inhibitors: compound fluorescence; AID 624483; fluorescence intensity (no concentration beside the values); 360,000 compounds, 3.1% hits; compound autofluorescence counterscreen, microsphere flow cytometry; stronger effect = higher value; in the data active = fluorescence intensity above about 16000; inconclusive = no clear call, values can overlap the other calls
BoNT-A LC inh2 = BoNT A light chain protease inhibition | multiplex microsphere protease substrate cleavage, flow cytometry | inhibition, % at 10 µM | 360,000 compounds, 0.17% hits | AID 588499; also: plate controls were buffer without enzyme for full effect and enzyme alone for no effect
PriA SSB inh = blocks PriA binding to SSB C-terminal tail; AlphaScreen SSBct-PriA binding, biotinylated peptide; inhibition, % at 33 µM; 430,000 compounds, 0.6% hits; in the data active = inhibition mostly above about 37%, no sharp cut-off; inactive = mostly below about 20%;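 also: plate controls were negative control peptide for no effect and reference peptide for full effect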
BoNT-F LC inh = blocks Botulinum neurotoxin F light chain protease; Multiplex microsphere protease cleavage assay, flow cytometry; inhibition, % at 10 µM; 360,000 compounds, 0.22% hits; in the data active = inhibition above about 35%, passing the limit was not always enough; inconclusive = no clear call, values can overlap the other calls; also: plate controls were buffer without enzyme for full effect and enzyme alone for no effect
Numbers without * were called inactive; ! = a repeat was not active. Rule as the data show it, unless noted: active = inhibition above about 30%; inconclusive = no clear call, values can overlap the other calls; inactive = below that.

CC12CCC(C(=O)Nc3ccc4c(c3)OCCO4)(OC1=O)C2(C)C (configuration not stated) was read as Anthrax LF prot 1, Bead autofluor 23818*, BoNT-A LC inh2 -2, PriA SSB inh 0 and BoNT-F LC inh -3.
COc1ccc(C(=O)Nc2ccc(S(=O)(=O)N3CCN(C)CC3)cc2)cc1 was read as Anthrax LF prot 0, Bead autofluor 5222, BoNT-A LC inh2 0, PriA SSB inh 12 and BoNT-F LC inh -7.
For CNC(=O)c1nn(-c2ccc(C)cc2)ccc1=O the results were Anthrax LF prot -3, Bead autofluor 2354, BoNT-A LC inh2 0, PriA SSB inh -21 and BoNT-F LC inh -5.
`COC(=O)c1ccccc1NC(=O)CSc1nccn1-c1cccc(C(=O)Nc2ccccc2)c1` gave PriA SSB inh -7.
For CC12CCC3C(CCC4CCCCC43C)C1C/C(=C\c1ccc([N+](=O)[O-])cc1)C2=O (configuration not stated) the results were PriA SSB inh -8.
Screening CCOC(=O)Cc1csc(NC(=O)C2C3C=CC(C3)C2C(=O)O)n1 (configuration not stated) returned Anthrax LF prot -6, Bead autofluor 3313, BoNT-A LC inh2 2, PriA SSB inh -3 and BoNT-F LC inh -4.
Screening COc1ccccc1NC(=O)C1=C(C)Nc2nc(SC)nn2C1c1ccc(C)o1 (configuration not stated) returned PriA SSB inh -13.
For CCOC(=O)C(=NNc1cc(C(F)(F)F)ccc1Cl)N(CC)CC the results were PriA SSB inh 2.
CCOC(=O)N1CCC(Nc2ncnc3c2cnn3-c2ccccc2)CC1 was read as Anthrax LF prot 0, Bead autofluor 26060*, BoNT-A LC inh2 inconclusive, PriA SSB inh -11 and BoNT-F LC inh -8.
`Cc1cc([N+](=O)[O-])c2[nH]c(C(=O)N/N=C/c3ccccc3C(=O)O)c(-c3ccccc3)c2c1` gave Anthrax LF prot 2, Bead autofluor 19535*, BoNT-A LC inh2 1 and BoNT-F LC inh -1.
For CCc1ccccc1N=C1S/C(=C/c2ccccc2OCC(=O)N2CCOCC2)C(=O)N1C the results were Anthrax LF prot -2, Bead autofluor 2453, BoNT-A LC inh2 0, PriA SSB inh 18 and BoNT-F LC inh -4.
COc1ccccc1N1CCc2c(C)nc3c(OC)cccc3c21 was read as Anthrax LF prot 1, Bead autofluor 22775*, BoNT-A LC inh2 -2, PriA SSB inh -10 and BoNT-F LC inh -6.
For COc1ccc(NCC(=O)Nc2ccc(C#N)cc2)cc1Cl the results were Anthrax LF prot -1, Bead autofluor 22730*, BoNT-A LC inh2 1, PriA SSB inh 0 and BoNT-F LC inh -4.
For c1ccc(CN2CCN(c3nc(N4CCN(Cc5ccccc5)CC4)nc(N4CCN(Cc5ccccc5)CC4)n3)CC2)cc1 the results were PriA SSB inh -8.
`O=C(OCCCN=C1NS(=O)(=O)c2ccccc21)c1ccccc1F` gave Anthrax LF prot -11, Bead autofluor 20170*, BoNT-A LC inh2 3, PriA SSB inh -1 and BoNT-F LC inh 4.
COc1cc(-c2nc3ccccn3c2NCC2CCCO2)ccc1O (configuration not stated) was read as Anthrax LF prot -2, Bead autofluor 11200, BoNT-A LC inh2 0, PriA SSB inh 0 and BoNT-F LC inh -4.
Cc1ccc(S(=O)(=O)N2CCCC(C(=O)NCCCN3CCCCC3C)C2)cc1 (configuration not stated) was read as Anthrax LF prot 2, Bead autofluor 25210*, BoNT-A LC inh2 2, PriA SSB inh 5 and BoNT-F LC inh 0.
Brc1ccccc1OCCCN1CCOCC1 was read as Anthrax LF prot -7, Bead autofluor 23079*, BoNT-A LC inh2 1, PriA SSB inh -11 and BoNT-F LC inh 0.
CCn1c(=O)cc(SCC(=O)NCCN2CCN(Cc3ccccc3)CC2)c2ccccc21 was read as Anthrax LF prot -4, Bead autofluor 22769*, BoNT-A LC inh2 inconclusive, PriA SSB inh -18 and BoNT-F LC inh 0.
COC(=O)C1=C(N)Oc2cc(C)n(Cc3ccncc3)c(=O)c2C1c1cccnc1 (configuration not stated) was read as Anthrax LF prot 1, Bead autofluor 3012, BoNT-A LC inh2 0, PriA SSB inh -14 and BoNT-F LC inh 1.
Screening Nc1ccc2nc(CCCCCCc3nc4ccc(N)cc4[nH]3)[nH]c2c1 returned Anthrax LF prot -33, Bead autofluor 2513, BoNT-A LC inh2 0, PriA SSB inh 33 and BoNT-F LC inh -50.
`CN(C)S(=O)(=O)N1CCc2ccccc2C1` gave Anthrax LF prot -1, Bead autofluor 24594*, BoNT-A LC inh2 -3, PriA SSB inh -19 and BoNT-F LC inh -6.
Screening Cc1cc(C(=O)CSc2n[nH]c(N)n2)c(C)n1-c1ccc(F)cc1 returned Anthrax LF prot -3, Bead autofluor 22336*, BoNT-A LC inh2 inconclusive, PriA SSB inh 10 and BoNT-F LC inh -3.
`CC(C(=O)NCCCN1CCOCC1)n1cccc1C(=O)c1ccccc1` (configuration not stated) gave Anthrax LF prot -4, Bead autofluor 3354, BoNT-A LC inh2 0, PriA SSB inh 8 and BoNT-F LC inh 1.
For CC(C)C[C@@H](C(=O)NCc1ccco1)N1C(=O)N2CCc3c([nH]c4ccccc34)[C@@]2(C)C1=O the results were Anthrax LF prot -3, Bead autofluor 5060, BoNT-A LC inh2 -1, PriA SSB inh 19 and BoNT-F LC inh -1.
COC(=O)c1cc(OC)c(OC)cc1NC(=O)Cn1nnc(-c2ccccc2Cl)n1 was read as Anthrax LF prot -2, Bead autofluor 24177*, BoNT-A LC inh2 -2, PriA SSB inh -6 and BoNT-F LC inh -5.
CC1CCN(C(=O)C2c3ccccc3C(=O)N3CCc4ccccc4C23)CC1 (configuration not stated) was read as Anthrax LF prot 0, Bead autofluor 22497*, BoNT-A LC inh2 3, PriA SSB inh -11 and BoNT-F LC inh 1.
CCCCCOC(=O)c1c(N)n(CCOC)c2nc3ccccc3nc12 was read as Anthrax LF prot 1, Bead autofluor 20661*, BoNT-A LC inh2 1, PriA SSB inh -31 and BoNT-F LC inh -2.
For Cc1nc2c(C(=O)NCc3ccccc3)c[nH]n2c(=O)c1Cl the results were Anthrax LF prot -8, Bead autofluor 20750*, BoNT-A LC inh2 5, PriA SSB inh -6 and BoNT-F LC inh 7.
Screening COc1cc(NC(=O)CSCc2cnn(-c3ccccc3)c2-n2cccc2)cc(OC)c1 returned Anthrax LF prot -10, Bead autofluor 3064, BoNT-A LC inh2 -1, PriA SSB inh 16 and BoNT-F LC inh 1.
For COC(=O)c1ccccc1NC=C1CCc2c(c(C)nn2-c2ccccn2)C1=O the results were PriA SSB inh -20.
`CC(O)C(NS(=O)(=O)c1ccc(Cl)cc1)C(=O)OCC(=O)c1c[nH]c2ccccc12` (configuration not stated) gave Anthrax LF prot -2, Bead autofluor 4278, BoNT-A LC inh2 0, PriA SSB inh -2 and BoNT-F LC inh 0.
`CC(C)N(C(=O)Cn1cc(S(=O)(=O)CC(=O)NCc2ccccc2Cl)c2ccccc21)C(C)C` gave PriA SSB inh -6.
`COc1cccc(-c2nc(CS(=O)(=O)CC(=O)NCCCOC(C)C)c(C)o2)c1` gave Anthrax LF prot -4, Bead autofluor 21662*, BoNT-A LC inh2 inconclusive, PriA SSB inh -14 and BoNT-F LC inh 1.
Screening CCOC(=O)c1sc(-c2ccccc2)cc1NC(=O)c1cc(-c2ccccc2)nc2ccccc12 returned PriA SSB inh -19.
For O=C(CSc1nc2ccccc2c(=O)n1CCCC(=O)N1CCCC1)NCc1ccco1 the results were Anthrax LF prot -2, Bead autofluor 23337*, BoNT-A LC inh2 0, PriA SSB inh -19 and BoNT-F LC inh -1.
For COc1ccccc1C(=O)NC(=S)Nc1cccc2cc(O)ccc12 the results were Anthrax LF prot -1, Bead autofluor 4169, BoNT-A LC inh2 0, PriA SSB inh 42* and BoNT-F LC inh -8.
`CC(C)S(=O)(=O)c1ccc(CC(=O)NC[C@H](O)Cn2ccccc2=O)cc1` gave PriA SSB inh -5.
